These results are taken from PubChem BioAssay.

Experiment [1] is described as follows: differential killing of epithelial or mesenchymal cells, primary screen, imaging, PC-3E GFP, TEM4-18 mCherry, co-culture (AID 1345086;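 active = compounds killing one labelled cell type while sparing the other, by normalised counts and ratio limits, not self-fluorescent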;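 as to all read-outs here: cells exposed to compound for 72 h before imaging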;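 as to red/green cell ratio (normalised): normalised mesenchymal count divided by normalised epithelial count so high means epithelial killing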). Conditions: imaging cell counts, at 1 µM; for red/green cell ratio (normalised): actives lie on both sides, counts scaled to control wells, 1 = unselective.
A short description of experiment [2]: sensitizers of A549 cells to miR-34 induction, primary screen, imaging, A549 dox-inducible miR-34, nuclei and caspase counts (AID 1347080;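 active = compounds whose cell count with miR-34 switched on is under 0.7 times the count with it off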). The following applies: A549 miR-34 inducible, Hoechst nuclei count, 48 h.
For experiment [3], the target named is NAD(+) hydrolase SARM1 (Homo sapiens) (UniProt Q6SZW1). Description: SARM1 TIR NADase inhibitors, cell lysate, NAD-Glo luminescence (AID 1508614;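 active = compound whose remaining NAD level is above about 45 nM, limit read from the data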;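 also: higher remaining NAD means stronger inhibition of SARM1 NADase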). The following applies: SAM-TIR HEK293T lysate NADase, at 1 µM, stronger effect = higher value.
Chain of NAD(+) hydrolase SARM1 (Homo sapiens) (Q6SZW1 whole entry, looked up): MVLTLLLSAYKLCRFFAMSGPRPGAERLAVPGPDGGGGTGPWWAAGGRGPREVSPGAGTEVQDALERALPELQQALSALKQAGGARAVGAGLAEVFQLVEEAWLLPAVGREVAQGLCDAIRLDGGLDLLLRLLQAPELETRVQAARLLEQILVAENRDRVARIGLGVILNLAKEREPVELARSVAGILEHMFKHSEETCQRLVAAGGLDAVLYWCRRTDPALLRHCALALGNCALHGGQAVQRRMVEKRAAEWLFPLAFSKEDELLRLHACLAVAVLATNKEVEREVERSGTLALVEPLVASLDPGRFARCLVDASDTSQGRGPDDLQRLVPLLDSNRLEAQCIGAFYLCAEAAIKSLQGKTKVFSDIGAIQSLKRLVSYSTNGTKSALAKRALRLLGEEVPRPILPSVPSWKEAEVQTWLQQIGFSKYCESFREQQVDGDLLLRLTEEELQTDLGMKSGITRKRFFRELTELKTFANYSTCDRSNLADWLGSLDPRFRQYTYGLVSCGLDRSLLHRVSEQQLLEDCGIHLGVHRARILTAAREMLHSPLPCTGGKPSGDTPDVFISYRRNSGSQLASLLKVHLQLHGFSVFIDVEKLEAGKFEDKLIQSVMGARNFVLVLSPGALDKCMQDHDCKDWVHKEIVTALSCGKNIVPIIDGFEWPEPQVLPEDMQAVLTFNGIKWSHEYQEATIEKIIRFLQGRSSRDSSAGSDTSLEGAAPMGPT
Experiment [4] in a line: hESC survival regulators, cell-based (AID 493140; call rule not given here;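 also: cells exposed to compounds for four days before counting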). Conditions: human embryonic stem cell survival screen; stronger effect = higher value.
Experiment [5] in a line: liver-stage malaria parasite growth inhibition, primary screen, cell-based, HepG2, luciferase luminescence, HepG2 viability (AID 624349).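 Also: 100% = mean of DMSO negative control wells on the same plate.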 The following applies: P. berghei liver stage in HepG2, luciferase luminescence, concentration not given here; parasite load remaining: stronger effect = lower value; viability: measured here: HepG2 viability without parasites.
Experiment [6] in a line: survival rescue of mitochondrial mutant cells in low glucose, primary screen, MELAS cybrids, Rieske KO mouse fibroblasts, CellTiter-Glo (AID 1508586;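 active = mean z-score across replicates of 1.96 or higher in either the MELAS or the Rieske mutant cell line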;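 also: z relative to plate mean and SD of compound and empty wells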). For orientation: Cellular ATP, detected with luciferase, serves as a proxy for viable cell number.
Experiment [7] in a line: viability rescue of complex I mutant cybrids, primary screen, cell-based, galactose medium, ATP luminescence (AID 1645843;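 active = z-score of at least 1.8 in each of two replicates, scored against plate mean and spread of sample wells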;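 also: positive z means more ATP and so rescue of galactose-driven cybrid death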). The following applies: complex I mutant cybrid cells, 72 h, stronger effect = higher value.
Experiment [8] addresses Mitogen-activated protein kinase 7 (Homo sapiens) (UniProt Q13164). Kind of experiment: ERK5 transactivation activators in reporter cells, primary screen, cell-based, HTS (AID 1508626;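 active = luciferase signal above three times the same-plate solvent-only control wells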;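 also: luciferase driven by Gal4-ERK5 fusion binding five Gal4 sites before minimal TATA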). Conditions: HeLa Gal4-ERK5 transactivation, 18 h, at 5 µM, stronger effect = higher value.
The subject of experiment [9] is Hepatitis C virus NS3 helicase. Kind of experiment: HCV NS3 helicase inhibitors, primary screen, biochemical, fluorescence polarization, LOPAC1280 library (AID 687035; in the data active = inhibition above about 37%). The following applies: Purified HCV NS3 helicase, Cy5-dT15 ssDNA binding fluorescence polarization; stronger effect = higher value; concentration not given here.
The nature of experiment [10]: Cy5 fluorescence quenching or enhancement artefacts, artefact control for HCV NS3 helicase inhibitor project, biochemical, LOPAC1280 (AID 687037; call rule not given here). Conditions: Cy5-DNA-NS3h complex fluorescence interference counterscreen.
Where [11] appears, read: measured here: epithelial PC-3E GFP cell survival.
Setting [12] is: measured here: mesenchymal TEM4-18 mCherry cell survival.
The mark [13] stands for this setting: stronger effect = lower value, cell number ratio, induced over uninduced.
The mark [14] stands for this setting: measured here: relative caspase fold change +Dox/-Dox.
[15] abbreviates: measured here: total cells with miR-34 induction, stronger effect = lower value.
Where [16] appears, read: measured here: total cells without miR-34 induction.
[17] abbreviates: MELAS cybrid survival, CellTiter-Glo 48 h, stronger effect = higher value.
The mark [18] stands for this setting: Rieske KO mouse fibroblast survival, CellTiter-Glo 72 h.

Values joined by “and” are separate entries in the source; they are usually repeats but may differ in a detail not shown here. Identical values can stand only once. Active and inactive are the calls of the source. Rule as the data show it, unless noted: active = parasite load remaining mostly below about 12% (no sharp cut-off); inactive = mostly above about 10%.

Chain of Mitogen-activated protein kinase 7 (Homo sapiens) (Q13164 whole entry, looked up, the tested form may be a part): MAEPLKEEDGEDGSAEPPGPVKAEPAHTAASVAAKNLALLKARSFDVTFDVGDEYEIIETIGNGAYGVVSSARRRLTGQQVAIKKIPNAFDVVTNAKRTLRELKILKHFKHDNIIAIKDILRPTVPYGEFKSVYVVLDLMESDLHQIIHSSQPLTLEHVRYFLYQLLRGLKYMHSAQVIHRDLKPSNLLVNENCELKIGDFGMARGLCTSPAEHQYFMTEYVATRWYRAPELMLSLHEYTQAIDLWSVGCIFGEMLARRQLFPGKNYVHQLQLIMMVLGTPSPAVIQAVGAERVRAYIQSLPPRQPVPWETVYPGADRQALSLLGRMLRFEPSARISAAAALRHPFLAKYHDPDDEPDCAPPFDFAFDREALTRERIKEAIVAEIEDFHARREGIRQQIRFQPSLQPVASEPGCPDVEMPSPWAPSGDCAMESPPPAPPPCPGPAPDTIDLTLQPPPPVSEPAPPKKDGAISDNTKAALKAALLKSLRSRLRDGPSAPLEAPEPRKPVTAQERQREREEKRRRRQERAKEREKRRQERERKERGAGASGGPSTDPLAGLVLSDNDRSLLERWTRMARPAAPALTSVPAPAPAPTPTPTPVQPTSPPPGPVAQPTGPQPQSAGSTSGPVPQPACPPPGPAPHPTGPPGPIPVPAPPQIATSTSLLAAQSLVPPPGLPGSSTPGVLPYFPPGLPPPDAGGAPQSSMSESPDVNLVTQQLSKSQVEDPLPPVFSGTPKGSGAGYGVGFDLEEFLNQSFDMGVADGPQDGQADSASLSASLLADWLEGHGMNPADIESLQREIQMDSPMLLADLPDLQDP

In the case of `CC1(C)C(C=C(Cl)Cl)C1C(=O)OCc1cccc(Oc2ccccc2)c1` (stereo not drawn), the red/green cell ratio (normalised) in [1] is 0.81 (inactive). The normalised cell number in [1] (setting [11]) came out at 1.23; in experiment [1] (setting [12]) it was 1. Also, the values for the fold change in experiment [2] (setting [13]) and in experiment [2] (setting [14]) were 0.928 (inactive) and 0.968, respectively. Also, the cell count in [2] (setting [15]) was found to be 8290; in [2] (setting [16]) it was 8930. In addition, the remaining NAD in experiment [3] was 10 nM (inactive).
As a reminder, the viability is a read-out of living cells in per cent, often relative to untreated cells. Take `COc1cc(-c2ccc(N=Nc3ccc4c(S(=O)(=O)O)cc(S(=O)(=O)O)c(N)c4c3O)c(OC)c2)ccc1N=Nc1ccc2c(S(=O)(=O)O)cc(S(=O)(=O)O)c(N)c2c1O`: the survival in experiment [4] is 5.92 (inactive). For the same molecule, the parasite load remaining in [5] is 77.2% (inactive) and 55.6% (inactive). For the same molecule, the viability in experiment [5] is 74.5% and 64.2%. For the same molecule, the red/green cell ratio (normalised) in experiment [1] is 1.11 (inactive). In addition, the normalised cell number in [1] (setting [11]) was found to be 1.16; in [1] (setting [12]), 1.29. Moreover, the fold change was 0.857 (inactive) in experiment [2] (setting [13]) and 0.848 in experiment [2] (setting [14]). For the same molecule, the cell count in experiment [2] (setting [15]) stood at 8930; in experiment [2] (setting [16]), 10400. Besides, the z-score in [6] (setting [17]) is -1.41 (inactive); in [6] (setting [18]) it was -1.32.
Consider `NC1CCN(c2c(F)cc3c(=O)c(C(=O)O)cn(C4CC4)c3c2Cl)C1` (stereo not drawn), for which, in [5], the parasite load remaining was 12.5% (inactive). Moreover, in experiment [5], the viability turned out to be 73%. In experiment [1], the red/green cell ratio (normalised) was 1.1 (inactive) and 0.63 (inactive). Moreover, the normalised cell number is 1 and 1.34 in experiment [1] (setting [11]); 1.09 and 0.84 in [1] (setting [12]). Also, the fold change in experiment [2] (setting [13]) was 0.917 (inactive) and 0.881 (inactive); in experiment [2] (setting [14]), 1.1 and 1.36. The cell count in [2] (setting [15]) is 7910 and 9140; in experiment [2] (setting [16]) it was 8620 and 10400. For the same molecule, the z-score was 0.53 (inactive) and 0.358 (inactive) in [6] (setting [17]); -0.371 and 0.0233 in experiment [6] (setting [18]); 0.72 (inactive) in [7]. For the same molecule, the remaining NAD in [3] is 10 nM (inactive).
Turning to `CCCC(=O)O[C@]1(C(=O)CO)CCC2[C@@H]3CCC4=CC(=O)CC[C@]4(C)C3[C@@H](O)C[C@@]21C` (stereo partly drawn), the parasite load remaining in experiment [5] was 170% (inactive) and 68.7% (inactive). In experiment [5], the viability was 85% and 121%. In experiment [1], the red/green cell ratio (normalised) is 1.26 (inactive). In addition, the values for the normalised cell number in [1] (setting [11]) and in experiment [1] (setting [12]) were 1.07 and 1.34, respectively. Moreover, the fold change was 0.953 (inactive) in experiment [2] (setting [13]) and 2.16 in [2] (setting [14]). For the same molecule, the cell count in experiment [2] (setting [15]) stood at 7610; in experiment [2] (setting [16]), 7980.
As for `CC(=O)NS(=O)(=O)c1ccc(NC(=O)c2ccccc2C(=O)O)cc1`, in experiment [1], the red/green cell ratio (normalised) was 0.81 (inactive). Also, the normalised cell number in experiment [1] (setting [11]) stood at 1.22; in experiment [1] (setting [12]) it was 0.99. Also, the results for the fold change in [2] (setting [13]) and in experiment [2] (setting [14]) were 0.886 (inactive) and 0.953, respectively. Besides, the cell count turned out to be 8920 in [2] (setting [15]) and 10100 in experiment [2] (setting [16]). The remaining NAD in [3] is 10 nM (inactive). In addition, in experiment [8], the luciferase signal was 100 AU (inactive).
Consider `CN(C)[C@@H]1C(=O)C(C(=O)NCN2CCCC2)=C(O)[C@@]2(O)C(=O)C3=C(O)c4c(O)cccc4[C@@](C)(O)[C@H]3C[C@@H]12`, for which the parasite load remaining in experiment [5] was 26.9% (inactive). For the same molecule, the viability in experiment [5] amounted to 99.8%. Also, the red/green cell ratio (normalised) in [1] was 0.9 (inactive). The results for the normalised cell number in experiment [1] (setting [11]) and in [1] (setting [12]) were 1.09 and 0.97, respectively. Moreover, the fold change in [2] (setting [13]) is 0.855 (inactive); in [2] (setting [14]) it was 4.3. Moreover, the cell count in experiment [2] (setting [15]) worked out at 11700; in experiment [2] (setting [16]) it was 13600. Further, the remaining NAD in [3] was 10 nM (inactive). Also, the luciferase signal in [8] was 112 AU (inactive).
The term inhibition denotes the share of the control response that was lost under treatment. With `CO/N=C(/C(=O)N[C@@H]1C(=O)N2C(C(=O)O)=C(COC(C)=O)CS[C@H]12)c1csc(N)n1`, the parasite load remaining in experiment [5] is 84.7% (inactive) and 61.2% (inactive). Further, the viability in [5] is 73.5% and 100%. For the same molecule, the inhibition in [9] was 6% (inactive). Further, the fluorescence ratio (interference) in experiment [10] is 1 (inactive). For the same molecule, in [1], the red/green cell ratio (normalised) was 1.18 (inactive). Also, the normalised cell number was 1.15 in [1] (setting [11]) and 1.35 in [1] (setting [12]). The results for the fold change in experiment [2] (setting [13]) and in experiment [2] (setting [14]) were 0.913 (inactive) and 1.26, respectively. Further, the figures for the cell count in experiment [2] (setting [15]) and in experiment [2] (setting [16]) were 11200 and 12300, respectively.
For the molecule `C[C@@H]1CC2C3C[C@H](F)C4=CC(=O)C=C[C@]4(C)[C@@]3(F)[C@@H](O)C[C@]2(C)[C@@]1(O)C(=O)COC(=O)C(C)(C)C` (stereo partly drawn), the parasite load remaining in experiment [5] is 119% (inactive) and 74% (inactive). In experiment [5], the viability was 76.5% and 90.1%. Moreover, in experiment [1], the red/green cell ratio (normalised) was 1.34 (inactive). Besides, the normalised cell number was 1 in experiment [1] (setting [11]) and 1.35 in experiment [1] (setting [12]). The fold change in experiment [2] (setting [13]) was 0.838 (inactive); in experiment [2] (setting [14]) it was 1.19. The cell count stood at 6940 in [2] (setting [15]) and 8290 in experiment [2] (setting [16]). Moreover, the luciferase signal in [8] is 20 AU (inactive).
`CNC[C@@H](O)c1ccc(O)c(O)c1`: the parasite load remaining in experiment [5] is 51.9% (inactive) and 119% (inactive). In addition, in [5], the viability is 72.9% and 92%. For the same molecule, the red/green cell ratio (normalised) in [1] is 1.49 (inactive). Also, the normalised cell number in experiment [1] (setting [11]) stood at 1.01; in [1] (setting [12]), 1.5. For the same molecule, the fold change was 0.901 (inactive) in experiment [2] (setting [13]) and 3.62 in experiment [2] (setting [14]). For the same molecule, the cell count in [2] (setting [15]) was 11500; in experiment [2] (setting [16]) it was 12800.
In the case of `O=C(CNC(=O)c1ccc(Cl)cc1)NO`, in experiment [5], the parasite load remaining was 45.5% (inactive). Besides, in experiment [5], the viability amounted to 106%. The red/green cell ratio (normalised) in experiment [1] was 0.95 (inactive). Also, the normalised cell number was determined as 1.13 in [1] (setting [11]) and 1.08 in experiment [1] (setting [12]). Besides, the fold change in experiment [2] (setting [13]) is 0.961 (inactive); in experiment [2] (setting [14]), 3.28. For the same molecule, the cell count in experiment [2] (setting [15]) was 12100; in experiment [2] (setting [16]), 12600. For the same molecule, the remaining NAD in [3] is 10 nM (inactive). The luciferase signal in experiment [8] is 60 AU (inactive).
